Most compounds without a hit are left out; they make up all but 2.5% or so of the library.
Env fusion inh = blocks HIV Env-driven cell-cell fusion | inhibition, % at 12.3 µM | HeLa-JRFL Env/CEM21 cell fusion, luciferase | 360,000 compounds, 1.1% hits | AID 651610;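 active = mean replicate inhibition score of at least 50 and every replicate individually at or above 50; inconclusive = only one of the two criteria met; inactive = mean below 50 and not all replicates reaching 50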
EWS-Fli inh = EWS/Fli transcriptional activity inhibition. A673 NR0B1-luciferase reporter, viability-normalised. inhibition, % at 12.6 µM. 350,000 compounds, 0.67% hits. AID 651661;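 active = mean inhibition of at least 50% after viability correction, with every replicate also passing that limit; inconclusive = mean reaches 50% but only one of two replicates passes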;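 note: firefly luciferase signal divided by Alamar Blue viability fluorescence both relative to DMSO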
F508del corr = correctors of CFTR F508del function in bronchial epithelial cells; CFBE cells, YFP halide quenching; stimulated with forskolin plus potentiator P3; % fluorescence drop versus neutral controls; activity (quench increase), % at 7.58 µM; 350,000 compounds, 0.36% hits;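 active = mean added fluorescence quench of at least 8% versus neutral control, with both replicates also reaching 8%; inconclusive = only one of the mean or replicate conditions met; inactive = mean below 8% and not both replicates reaching 8%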;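 note: cells transiently co-express mutant CFTR-F508del with the halide-sensitive YFP; corrector assay measuring rescue of mutant channel to the surface after 24 h compound exposure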
GAA850 FXN act = activators of GAA850 frataxin (FXN) promoter | 360,000 compounds, 0.56% hits | AID 540364 | HEK293 lucGAA850 FXN promoter luciferase reporter, 24 h; percent of 10 µM SAHA response | activation, % at 6 µM;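 active = activation above the average of all compounds screened plus 3 SD, cutoff fixed separately per campaign, cut at about 7.5% in these data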
PAX8 inh HTS = inhibitors of PAX8 transcriptional activity in RMG-I cells; RMG-I TPO-luciferase reporter, SteadyGlo, 24 h; inhibition, % at 12.6 µM; 360,000 compounds, 1.2% hits; AID 652154;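 active = mean replicate inhibition at least 60% with every replicate also reaching 60%; inconclusive = only one of the two criteria is met; inactive = mean below 60% and not all replicates reaching 60%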;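 note: luciferase light reporting Pax8 driven TPO promoter activity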
A number is an active result; - = inactive; ? = inconclusive; . = not tested or not shown; ! = not active in a repeat; [ ] = dose if it differs, or a comment.

SMILES | Env fusion inh | EWS-Fli inh | F508del corr | GAA850 FXN act | PAX8 inh HTS
Cc1ccc(S(=O)(=O)N(C)C[C@@H]2OCCCC[C@H](C)Oc3ccc(NS(=O)(=O)c4ccc(F)cc4)cc3C(=O)N([C@H](C)CO)C[C@@H]2C)cc1 | - | - | - | . | 70
COc1ccc2c3c(n(C)c2c1)[C@@H](CO)NCC31CCN(C(=O)c2cccc(F)c2)CC1 | . | - | - | . | .
COC(=O)C[C@H]1CC[C@@H]2[C@H](COc3ccc(NS(=O)(=O)c4ccccc4F)cc3C(=O)N2C)O1 | - | - | - | . | -
C[C@H]1CN([C@@H](C)CO)S(=O)(=O)c2ccc(C3=CCCCC3)cc2O[C@@H]1CN(C)Cc1ccccn1 | - | 65.4 | - | . | -
C[C@@H]1CN([C@H](C)CO)C(=O)Cc2cc(NC(=O)C3CC3)ccc2O[C@H]1CN(C)Cc1ccc(-c2ccccc2)cc1 | - | - | - | . | -
COc1cc(-c2noc(C)c2C#Cc2ccsc2)cc(OC)c1OC | - | 59 | 11 | - | -
C[C@@H]1CN([C@H](C)CO)C(=O)c2cc(NS(=O)(=O)c3cccs3)ccc2O[C@H]1CN(C)Cc1ccc2c(c1)OCO2 | . | - | - | . | .
CC(C)C#Cc1ccc2c(c1)O[C@H](CN(C)C(=O)C1CCC1)[C@@H](C)CN([C@@H](C)CO)S2(=O)=O | - | - | - | . | .
N#Cc1ccc(-c2ccc(C3[C@@H]4CN(C(=O)C5CCC5)C[C@H]3N4)cc2)cc1 (stereo partly drawn) | . | - | 10.4! | . | .
Oc1ccc[n+](CCCCC[n+]2cccc(O)c2)c1 | - | - | - | - | -
O=C(NC1CCCCCC1)C1c2ccccc2C(=O)N1Cc1cccs1 (stereo not drawn) | . | - | - | - | 91
CC(C)NC(=O)Nc1ccc2c(c1)C(=O)N([C@@H](C)CO)C[C@@H](C)[C@H](CN(C)Cc1ccncc1)OCCCC[C@@H](C)O2 | - | . | - | . | -
Cc1ccc(-n2cc(-c3ccccc3)c3c(N4CCN(C)CC4)ncnc32)cc1 | - | - | - | - | -
CC1CC1C(=O)OCc1cc(=O)n2cc(Br)ccc2n1 (stereo not drawn) | - | . | . | - | -
CCCCCCCCCCCCCCCC[n+]1ccc(/C=N/O)cc1 | 89 | - | . | - | 94
C[C@H](CO)N1C[C@H](C)[C@H](CN(C)C(=O)Nc2cc(F)ccc2F)Oc2ncc(-c3cccc(F)c3)cc2C1=O | - | - | - | . | .
CN(C)CCCNC(=O)C[C@H]1CC[C@H]2[C@@H](COC[C@@H](O)CN2CC2CCCCC2)O1 | . | - | - | . | .
Cc1ccc(S(=O)(=O)N(C)C[C@H]2Oc3c(NC(=O)Nc4cccc5ccccc45)cccc3C(=O)N([C@@H](C)CO)C[C@@H]2C)cc1 | - | - | - | - | 103
COc1ccc(-c2ccc3n(c2=O)C[C@H]2[C@H](CO)[C@@H](C(=O)Nc4ccccc4)[C@@H]3N2C)cc1 | - | - | . | . | -
O=C(C[C@@H]1CC[C@@H]2[C@H](COC[C@@H](O)CN2C(=O)Nc2ccccc2)O1)NCc1ccccc1F | . | - | - | . | -
COc1ccc(C(CCNCc2ccc(OC(C)C)cc2)c2ccccc2OC)cc1 (stereo not drawn) | - | 58 | - | - | -
Cc1occc1C(=O)Nc1sccc1C(N)=O | - | - | - | - | -
COc1ccc(/C=N/NC(=S)Nc2cccc(C(=O)O)c2)cc1 | - | - | - | - | -
Cc1ccc2c(CC(=O)OCC(=O)Nc3ccc(Cl)cn3)coc2c1 | - | - | . | - | 119.0
C[C@@H]1CN([C@@H](C)CO)C(=O)Cc2cc(NC(=O)Cc3ccccc3)ccc2O[C@H]1CN(C)Cc1ccc(-c2ccccc2)cc1 | - | - | - | . | 79
CC(C)CC#Cc1ccc2c(c1)O[C@@H](CN(C)Cc1ccccn1)[C@H](C)CN([C@H](C)CO)S2(=O)=O | 91[16.7 µM] | - | . | . | 72
C=CC[C@@]12N=C(c3ccc(OCCCO)cc3)O[C@@H]1c1ccccc1CN(CCS(=O)(=O)c1ccccc1)C2=O | - | - | - | . | 77
CCOC(=O)/C=C1\SCC(=O)N1CC(=O)Nc1ccc(OC)c(OC)c1 | . | . | . | - | .
